High-throughput results deposited in PubChem by several laboratories.
Cl transport mod: modulates chloride dependent transport by human KCC2; AID 1456; hit rate 2.2% among 190,000; B-score of Tl+ flux slope (higher = more flux/activation; lower = inhibition) at 10 µM; KCC2 cells, thallium flux FluoZin-2 fluorescence;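 active means thallium flux slope and its plate-corrected score both differing from the plate sample mean at a set confidence after two filtering rounds, in either direction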;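 further: slope of fluorescence scaled to starting intensity during 10 to 20 s after thallium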
ROMK primary: modulates human ROMK potassium channel activity; Tet-inducible ROMK, thallium flux fluorescence; actives lie on both sides; hit rate 2% among 130,000; B-score at 10 µM; AID 1918; P48048;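 active means signal ratio slope over the read window, or its plate-corrected B-score, at least 3 SD from the plate mean, either direction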;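 further: B-score of the F/F0 ratio slope over 7 to 12 s after thallium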
Target sequence (P48048 whole entry, looked up): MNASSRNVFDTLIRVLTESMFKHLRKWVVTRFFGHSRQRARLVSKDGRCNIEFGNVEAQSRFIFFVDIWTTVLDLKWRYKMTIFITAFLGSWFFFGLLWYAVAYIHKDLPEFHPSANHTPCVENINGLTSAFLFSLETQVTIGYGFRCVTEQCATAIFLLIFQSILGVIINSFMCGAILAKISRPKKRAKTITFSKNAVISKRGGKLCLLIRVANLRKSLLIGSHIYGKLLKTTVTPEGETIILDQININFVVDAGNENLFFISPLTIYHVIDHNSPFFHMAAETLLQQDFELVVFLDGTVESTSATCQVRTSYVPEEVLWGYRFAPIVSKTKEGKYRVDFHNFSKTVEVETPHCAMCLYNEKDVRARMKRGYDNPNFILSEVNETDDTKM
Lmaj promast: Leishmania major promastigote growth inhibition; AID 1063; inhibition, % at 10 µM; Leishmania major promastigotes, resazurin fluorescence viability; hit rate 9% among 200,000; in the data active means inhibition above about 50%;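 further: promastigotes grown with compound for 44 hours at 28 °C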
INS promoter inh: TRM-6 insulin promoter activity inhibition | TRM-6 cells (human fetal islet line), insulin promoter-eGFP reporter, imaging; reporter expression induced with tamoxifen | inhibition, % at 2 µM | hit rate 0.9% among 130,000;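 active means inhibition above the mean plus 3 SD, with well images judged a real hit on visual review, cut at about 60% in these data, passing the limit was not always enough; inconclusive means inhibition over the cutoff but images rejected on review; inactive means inhibition not above the cutoff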
WT yeast gro inh: growth inhibition of WT yeast, mitochondrial fusion screen | mitochondrial fusion phenotypic screen, WT strain | inhibition, % at 10 µM | hit rate 2.1% among 190,000 | AID 1362; in the data active means inhibition above about 58%; tested in S. cerevisiae
Ins promoter up: MIN6 insulin promoter up-regulation; MIN6 insulin promoter-GFP reporter, high-content imaging; stronger effect = higher value; z-score at 5 µM; hit rate 0.3% among 190,000;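 active means z-score above 3 at 5 µM with at least 500 cells counted in the well; inconclusive means wells under 500 cells, flagged as cytotoxic or low count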
Numbers without * were called inactive. A selection: hits, their analogues and other compounds. The true share with any hit is near 12%.

How did CCCCC(=O)Nc1nc(C)c(-c2csc(Nc3cc(OC)ccc3OC)n2)s1 do in these assays?
Cl transport mod: -0.209; Lmaj promast: 73.1*; INS promoter inh: -2.2; WT yeast gro inh: 19.2; Ins promoter up: -2.6

How did CCc1ccc2c(c1)C1(C(=O)N2)N2CCCC2C(C(=O)c2ccc3ccccc3c2)C12C(=O)Nc1ccccc12 (stereo not given) do in these assays?
Cl transport mod: 0.147; Lmaj promast: 79.2*; INS promoter inh: -9.7; WT yeast gro inh: 44.6; Ins promoter up: -0.07

How did Cc1ccccc1-n1cnc2cc(NCc3cccs3)ccc21 do in these assays?
Cl transport mod: -1.3; Lmaj promast: 19.8; INS promoter inh: -30.6; WT yeast gro inh: -0.9; Ins promoter up: -0.76

How did COc1ccc(CN2C(=S)NC(C)(C)CC2(C)O)cc1 (stereo not given) do in these assays?
Cl transport mod: 0.501; ROMK primary: -0.085; Lmaj promast: 22.4; INS promoter inh: -18.5; WT yeast gro inh: 0.2; Ins promoter up: 0

Results for CCOc1ccc(OCC)c(NC(=O)CN2CCC(NC(=O)c3cccc(F)c3)CC2)c1 ?
Cl transport mod: -1.1; ROMK primary: -0.191; Lmaj promast: 12.2; INS promoter inh: -7.4; WT yeast gro inh: 12.9; Ins promoter up: -0.93

Results for O=C(CCCN1C(=O)/C(=C\c2cccc(Br)c2)SC1=S)Nc1cccnc1 ?
Cl transport mod: -0.48; ROMK primary: -1.69; Lmaj promast: 58.5*; WT yeast gro inh: 26.4; Ins promoter up: -0.6

How did O=C(NC(=S)Nc1ccccc1N1CCCC1)c1ccccc1[N+](=O)[O-] do in these assays?
Cl transport mod: 15.7*; Lmaj promast: 12.2; WT yeast gro inh: 43.1; Ins promoter up: -0.57

How did C=CC[N+]1(CC#Cc2ccccc2)CCCC1 do in these assays?
Cl transport mod: -0.0699; ROMK primary: 0.108; Lmaj promast: -6.7; WT yeast gro inh: 14.0; Ins promoter up: -0.18

Results for CN1CCCN(C(=O)/C=C/c2ccc(Cl)cc2Cl)CC1 ?
Cl transport mod: 0.155; ROMK primary: 0.221; Lmaj promast: 99.4*; WT yeast gro inh: 1.2; Ins promoter up: -0.25

What do the screens show for `CCCCn1c(N(CCOC(C)=O)C(C)=O)nc2ccccc21`?
Cl transport mod: 0.0415; ROMK primary: 1.13; Lmaj promast: 5.2; INS promoter inh: 88.9*; WT yeast gro inh: -18.0

Results for CCOC(=O)C1CCC(CNCc2ccc(Cl)cc2)CC1 (stereo not given) ?
Cl transport mod: 0.741; ROMK primary: -0.269; Lmaj promast: 92.2*; INS promoter inh: -20.0; WT yeast gro inh: 19.6; Ins promoter up: 0

What do the screens show for `Cc1cc(C)cc(-n2cc3c(=O)n(C)c(=O)n(C)c3c2)c1`?
WT yeast gro inh: 19.8

How did CC(NC(=O)CSc1nc(=O)cc(N)n1CCc1ccccc1)c1ccccc1 (stereo not given) do in these assays?
Cl transport mod: -0.218; Lmaj promast: -6.6; INS promoter inh: -4.5; WT yeast gro inh: 59.3*; Ins promoter up: -0.11

What do the screens show for `Nc1c(C(=O)NCc2ccc(F)cc2)c2nc3ccccc3nc2n1CCCN1CCOCC1`?
Cl transport mod: 0.149; ROMK primary: 1.82; Lmaj promast: 100.3*; INS promoter inh: 27.8; WT yeast gro inh: 6.6

How did CC(=O)c1ccc(NC(=O)C2CCCNC2=O)cc1 (stereo not given) do in these assays?
Cl transport mod: 0.963; ROMK primary: 0.819; Lmaj promast: -11.3; INS promoter inh: 30.8; WT yeast gro inh: 13.3; Ins promoter up: 0.2

How did CC1(C)Cc2c(cnn2-c2ccccc2)C(=O)/C1=N\NC(=O)c1ccncc1 do in these assays?
Cl transport mod: 0.00561; Lmaj promast: -6.3; INS promoter inh: -131.2

Results for Cc1ccc(NC(=S)Nc2cccc(S(=O)(=O)Nc3c(C)n(C)n(-c4ccccc4)c3=O)c2)cc1 ?
Cl transport mod: 0.202; ROMK primary: 1.27; Lmaj promast: 6.9; INS promoter inh: -83.3; WT yeast gro inh: 0.1; Ins promoter up: -0.2

Results for O=C(Nc1c2n(c(=S)n(-c3ccccc3)c1=O)CCCCC2)c1ccccc1 ?
Cl transport mod: 1.19; ROMK primary: -0.274; Lmaj promast: -3.0; INS promoter inh: -51.4; WT yeast gro inh: -19.5; Ins promoter up: 0
